Test results taken from PubChem BioAssay (NCI).
This is part of a sample that, as a whole, favours compounds with a hit. Of some 83,000 tested, about 20% had one in any assay.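 Testing used 96-well plates and a 48-hour single-concentration exposure. Example: -40 means 40% of the starting cells died.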 Calls of active or inactive are those of the source. How the source made its calls: active means growth percent below 10; inactive means the rest.

Each compound was assayed on NCI-H226 lung (assay: NCI-60 one-dose screen, 48 h (100 = growth as untreated, 0 = no growth, -100 = all killed)). Settings: 10 µM unless noted.
In the case of `Cc1ccc2c(c1)C(=O)C(c1c(-c3[nH]c(=O)c4ccc(C)cc4c3O)c(O)c3ccccc3c1O)=NC2=O`, the growth is reported as -1.84% (active). In the case of `C=CCn1c(C)nc2ccc(Nc3nc(Nc4ccc(F)cc4)nc4ccccc34)cc21`, the growth is reported as 85.4% (inactive). With `COc1ccccc1CNCCCN1C(=O)c2ccc3c4c(ccc(c24)C1=O)C(=O)N(CCCNCCCCNCCCCN)C3=O` the growth was 27% (inactive). With `COc1ccc2c(c1)C(=O)/C(=C/c1ccc(O)cc1)O2` the growth was 78.2% (inactive). `COc1ccc(-c2cn[nH]c2-c2cc(OC)c3c(c2)OCO3)cc1` was tested, and the growth was 47.7% (inactive). For `CCCCCCCCCCCCNC(=S)N/N=C/c1ccc(Cl)c(Cl)c1`, the growth was 106% (inactive). With `O=C1Nc2ccc(Br)cc2C1=N/C=c1\[nH]c(=O)/c(=C/c2ccc(Cl)cc2)s1` the growth was 98.3% (inactive). With `O=C(CNc1c(Cl)cccc1Cl)Nc1ccc(-c2nc3ccccc3s2)cc1` the growth was 54.4% (inactive). In the case of `CCn1c(=O)c2c(=O)c3c4c(oc3oc2c2ccccc21)C(=O)c1ccccc1C4=O`, the growth is reported as 99.4% (inactive). For `CN1CCN(c2ccc3cc(-c4nc5ccccc5[nH]4)c(=O)oc3c2)CC1`, the growth was 89% (inactive). In the case of `COc1ccc(OC)c(C(=O)c2oc3ccc(Br)cc3c2N)c1`, the growth is reported as 55.9% (inactive). `Cc1ccc(Cn2c(-c3nonc3N)nc3ccccc32)cc1` was tested, and the growth was 82.7% (inactive). With `Cc1ccc(S(=O)(=O)NCCCNc2nccc(-c3c(-c4ccccc4)nc4sccn34)n2)cc1` the growth was 49.4% (inactive). With `COC1=CC(c2ccc[nH]2)=N/C1=C\c1[nH]c(C)c(C(=O)CCCCC(=O)Oc2ccc3c(c2)CCC2C3CC[C@]3(C)[C@@H](O)CC[C@@H]23)c1C` (some centres undefined) the growth was 61.5% (inactive).
